An excerpt weighted towards active compounds, which were near 0.5% of everything screened.
E coli growth-1: bacterial growth inhibition, counter-screen for AddAB inhibitors; 0.27% of 330,000 active; E. coli V3065 growth, OD600 absorbance, 18 h; inhibition, % at 11.9 µM; AID 449728;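 active = inhibition above the campaign's mean inhibition across all tested compounds plus 3 SD, cut at about 9.9% in these data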;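 also: uninfected addAB+ strain grown without phage in ampicillin broth; 0% = DMSO wells and 100% = ciprofloxacin 0.95 µg/ml wells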
E coli growth-2: inhibitors of Escherichia coli growth; OD600, 23 h; hits give low values; OD600 absorbance (concentration not given with the values); 0.21% of 330,000 active;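 active = OD600 absorbance below the run mean of sample wells minus 3.6 SD, in any replicate, cut at about 0.56 in these data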
Tat export inh: blocks Tat-dependent protein export in E. coli. E. coli MC4100 TorA-mCherry Tat export, fluorescence. inhibition, % at 10 µM. 0.036% of 340,000 active;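 active = mean replicate inhibition at least 50% and at least half of replicates individually reaching 50%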;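 also: exported cargo escapes ClpAP degradation while cytoplasmic cargo is degraded and loses fluorescence; 0% = median of neutral control wells and 100% = median of NaSCN control wells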
AddAB inh: less growth of phage-infected E. coli with AddAB | E. coli expressing H. pylori AddAB, absorbance growth | inhibition, % at 11.9 µM | 0.29% of 330,000 active | AID 435030; in the data active = inhibition above about 12%;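 also: 0% = vehicle wells of infected cells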
phage Ecoli inh: E. coli growth loss with phage present; AID 651602; inhibition, % at 11.9 µM; growth absorbance; 0.26% of 360,000 active; in the data active = inhibition above about 11%
AddAB confirm: growth loss of T4-infected E. coli expressing H. pylori AddAB, confirmed | 64% of 880 active | shares compounds with AddAB inh | inhibition, % at 11.9 µM | E. coli V3065 expressing H. pylori AddAB, T4 phage, OD; T4 phage with gene 2 nonsense mutations;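 active = mean inhibition above a set limit taken from the earlier primary screen, cut at about 13% in these data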;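 also: higher means less bacterial growth since AddAB block lets phage replicate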
RecBCD counter: counter-screen: growth loss of RecBCD+ E. coli with mutant T4 phage. 73% of 880 active. AID 488955. shares compounds with AddAB inh. inhibition, % at 11.9 µM. E. coli V66 + mutant T4 phage, OD growth;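 active = mean inhibition above the mean of solvent-only control wells plus 3 SD, cut at about 4% in these data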;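 also: optical density read after an 18 h incubation at 37 °C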
bact viab count: counter-screen: bacterial growth inhibition; inhibition, % at 11.9 µM; shares compounds with AddAB inh; bacterial viability, absorbance (AddAB counterscreen); 35% of 880 active; in the data active = inhibition above about 25%
RecBCD conf: growth loss of phage-infected V66 E. coli, RecBCD confirmation screen | shares compounds with phage Ecoli inh | E. coli V66 + T4 2- phage, growth OD | inhibition, % at 11.9 µM | 45% of 890 active | AID 651982;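 active = mean inhibition over triplicates exceeding the hit threshold derived in the original primary screen, cut at about 11% in these data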
Ecoli viability: inhibits E. coli viability, flagging RecBCD hits as nonselective; shares compounds with phage Ecoli inh; absorbance (OD) growth; inhibition, % at 11.9 µM; 29% of 890 active; AID 651983; in the data active = inhibition above about 20%;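 also: E. coli strain V66 grown with compound alone and no phage infection; 0% = bacteria with DMSO vehicle only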
AddAB counter: growth loss of phage-infected AddAB E. coli, RecBCD counter-screen. inhibition, % at 11.9 µM. E. coli expressing H. pylori AddAB + T4 phage, OD growth; gene 2 mutant T4, recBCD-deleted host. 45% of 890 active. shares compounds with phage Ecoli inh;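 active = mean inhibition above the solvent-only control wells' mean plus 3 SD, cut at about 22% in these data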;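 also: higher means less bacterial growth from phage killing when AddAB is blocked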
* marks the source's active call; other numbers are inactive results; x = no result shown; ! = not confirmed by another sample.

SMILES | E coli growth-1 | E coli growth-2 | Tat export inh | AddAB inh | phage Ecoli inh | AddAB confirm | RecBCD counter | bact viab count | RecBCD conf | Ecoli viability | AddAB counter
CCN1CCN(C(=O)N(c2ccccc2)c2ccccc2)CC1 | -2 | 0.69 | 1 | -4 | 2 | x | x | x | x | x | x
c1ccc(-c2cc(CSc3nc4ccccc4[nH]3)on2)cc1 | 26* | 0.7 | -50 | 24* | 18* | 23* | 17* | 14 | 12* | 15 | 17
COc1cccc(NC(=S)Nc2ccc(F)cc2)c1 | 0 | 0.7 | 12 | 1 | 4 | x | x | x | x | x | x
CCOC(=O)c1cn(CC)c2cc(N3CCN(C)CC3)c(F)cc2c1=O | 97* | 0.068* | 2 | 99* | 27* | 102* | 19* | 100* | 11* | 12 | 89*
COc1cc(CCCN2CCNCC2Cc2cccc3ccccc23)cc(OC)c1OC (stereo not given) | x | 0.65 | x | x | x | x | x | x | x | x | x
O=C(O)CC1S/C(=N/N=C/c2ccccn2)NC1=O (stereo not given) | 19* | x | -7 | 22* | 22* | 17* | 18* | 15 | 10 | 13 | 12
COc1cccc(C(=O)NCC(=O)NN=Cc2cn[nH]c2-c2ccccc2)c1 | x | 0.71 | x | x | x | x | x | x | x | x | x
C=CCNC(=S)N/N=C(\C)c1ccccn1 | 30* | x | -5 | 31* | 38* | 31* | 29* | 25* | 27* | 34* | 32*
COc1ccc(Nc2nnc(SCc3cn4c(C)cccc4n3)s2)cc1 | 16* | 0.6 | -31 | 16* | 14* | 16* | 12* | 13 | 13* | 18 | 19
NC(=O)c1ccsc1NC(=O)c1ccc([N+](=O)[O-])o1 | 88* | 0.2* | -10 | 96* | 21* | 100* | 20* | 68* | 13* | 16 | 101*
O=C(NNC(=S)NC(=O)c1ccccc1[N+](=O)[O-])c1ccccc1O | 17* | 0.44* | -6 | 17* | 13* | 11 | 14* | 16 | 2 | 6 | 14
Cc1ccc(C(=O)N/N=C\c2ccc([N+](=O)[O-])o2)cn1 | 20* | x | -14 | 84* | 18* | 101* | 14* | 36* | 7 | 6 | 97*
C#CCOCCOCCOCCNc1nc(N2CCOCC2)nc(N2CCN(C(=O)C(Cc3cc4ccccc4[nH]3)n3cc(C(N)CC(C)C)nn3)CC2)n1 (stereo not given) | x | 0.67 | x | x | x | x | x | x | x | x | x
CC1(C)CC[C@]2(C(=O)OC3OC(CO)C(O)C(O)C3O)CC[C@]3(C)C(=CCC4[C@@]5(C)CCC(OC6OC(C(=O)O)C(OC7OCC(O)C(O)C7O)C(O)C6O)C(C)(C)C5CC[C@]43C)C2C1 (stereo not given in full) | x | 0.62 | x | x | x | x | x | x | x | x | x
O=C(CC1CC=CCC(NC(=O)OCC2c3ccccc3-c3ccccc32)C(=O)OCC(Cc2ccccc2)NC1=O)NCCO (stereo not given) | x | 0.73 | x | x | x | x | x | x | x | x | x
CC(=O)c1cn(CC(=O)Nc2ccc(C)cc2)c2ccccc12 | 11* | 0.72 | -9 | 14* | 11* | 0 | 2 | 1 | 3 | 8 | 4
CCN(CC)S(=O)(=O)c1ccc(NN=Cc2ccc(O)cc2)nc1 | x | 0.69 | x | x | x | x | x | x | x | x | x
Cc1ccnc(NC(=O)c2ccc([N+](=O)[O-])o2)c1 | 33* | 0.56 | -10 | 27* | 13* | 99* | 9.8* | 30* | 8 | 10 | 75*
CCCC(=O)NC(c1cccs1)c1cc([N+](=O)[O-])c2cccnc2c1O (stereo not given) | -1 | 0.66 | -7 | 5 | 3 | x | x | x | x | x | x
COc1cccc(-c2cnc(C(O)c3cc(F)cc(Cl)c3)[nH]2)c1 (stereo not given) | x | x | x | x | 8 | x | x | x | x | x | x
CCn1cc(C(=O)N[C@H](C(=O)O)C(C)C)c(=O)c2cc3c(cc21)OCO3 | 55* | 0.069* | 1 | 59* | 12* | 101* | 10* | 78* | 5 | 4 | 52*
O=C(NN=Cc1ccc2cccc(OCc3ccccc3)c2n1)c1ccc(Cl)cc1 | x | 0.7 | x | x | x | x | x | x | x | x | x
Oc1c(C(Nc2ccccn2)c2ccccn2)ccc2cccnc12 (stereo not given) | 14* | 0.66 | 3 | 17* | 16* | 7 | 9.8* | 2 | 5 | 9 | 7
CON=C(C(=O)NC1C(=O)N2C(C(=O)O)=C(CSc3nc(=O)c(=O)[nH]n3C)CSC12)c1csc(N)n1 (stereo not given) | x | x | -22 | x | 102* | x | x | x | 102* | 103* | 103*
O=C1C=C(c2ccc(Cl)nc2)CC(c2ccc3c(c2)OCO3)C1 (stereo not given) | x | 0.66 | x | x | x | x | x | x | x | x | x
SMILES | E coli growth-1 | E coli growth-2 | Tat export inh | AddAB inh | phage Ecoli inh | AddAB confirm | RecBCD counter | bact viab count | RecBCD conf | Ecoli viability | AddAB counter
Cn1ccsc1=NC(=O)c1ccc([N+](=O)[O-])o1 | 99* | 0.062* | 12 | 99* | 100* | x | x | x | 99* | 101* | 101*
CCCCCOc1ccc(CSC(=N)N)cc1[N+](=O)[O-] | 13* | 0.53* | -21 | 13* | 13* | 15* | 9.7* | 12 | 2 | 4 | 14
CS(=O)(=O)c1ccc([C@@H](O)[C@@H](CO)NC(=O)C(Cl)Cl)cc1 | 29* | x | 15 | 29* | 27* | 10 | 27* | 0 | 35* | 25* | 6
CCCCCC(=O)NN=Cc1ccco1 | x | 0.7 | x | x | x | x | x | x | x | x | x
O=C(NC1CC1)C1=CC(c2ccc3c(c2)OCO3)CC(OCCCCO)O1 (stereo not given) | x | 0.67 | x | x | x | x | x | x | x | x | x
COc1ccc(C(=O)NNC(=S)NC(=O)/C=C/c2cccs2)cc1 | -6 | 0.72 | -15 | -6 | -2 | x | x | x | x | x | x
O=C(CSc1nnc(-c2ccccc2O)n1Cc1ccccc1)NNC(=O)c1ccccc1O | 14* | 0.6 | 18 | 25* | 13* | 5 | 5.9* | 5 | 4 | 5 | 8
O=C(/C=C/c1cccs1)NC(=S)NNC(=O)c1ccccc1O | 22* | 0.6 | 0 | 26* | 21* | 19* | 22* | 20 | 11 | 17 | 23*
